Measured values as given in PubChem BioAssay AID2125 (NMMLSC, 2009).
A number with no mark means an inactive call.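 Rule for the calls: active = combined score above 50, rising as EC50 falls below 10 µM and growth at top dose drops; inactive = the rest.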 Peptide text beside a SMILES is read from it. * marks the point of attachment. Cbz = O=C(OCc1ccccc1)*

System: YE3959
Experiment: growth inhibition of S. cerevisiae strain panel, profiling panel, 26S proteasome disassembly project, secondary panel, OD600 (AID 2125)
Details: growth OD600, 6-8 h, at 100 µM, hits give low values

## CC(=O)N1C(=O)C(=C2C=C(C)OC(C)=C2)c2ccccc21
  percent response (growth): 60.8%

## CC(C)C[C@@H](C=O)NC(=O)[C@H](CC(C)C)NC(=O)[C@H](CC(C)C)NC(=O)OCc1ccccc1 (Cbz-Leu-Leu-Leu-aldehyde)
  percent response (growth): 52.8%
